# Numbering of substitutions follows the chain as printed.
# Key:
# Test in all cases: PBM; 200 nM protein, PBS
# Conditions in all cases: dsDNA, one strand shown
# SHOX [1] = molecular target: SHOX (Homo sapiens, UniProt O15266 103-189)
# HOXB6 [2] = molecular target: HOXB6 (Homo sapiens, UniProt P17509 132-218, K202E)
# ALX3 [3] = molecular target: ALX3 (Homo sapiens, UniProt O95076 139-225, N203Q)
# SHOX [4] = molecular target: SHOX (Homo sapiens, UniProt O15266 103-189, R173C)
# ALX3 [5] = molecular target: ALX3 (Homo sapiens, UniProt O95076 139-225)
# ALX3 (Homo sapiens, UniProt O95076 139-225), sequence (O95076 139-225): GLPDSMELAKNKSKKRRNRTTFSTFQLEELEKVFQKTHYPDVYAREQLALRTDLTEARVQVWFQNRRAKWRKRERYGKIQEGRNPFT
# ALX3 [6] = molecular target: ALX3 (Homo sapiens, UniProt O95076 139-225, L168Q)
# ALX3 (Homo sapiens, UniProt O95076 139-225, L168Q), sequence (O95076 139-225 L168Q): as the sequence (O95076 139-225) above, with L30Q counted along it
# ALX3 [7] = molecular target: ALX3 (Homo sapiens, UniProt O95076 139-225, L168V)
# ALX3 (Homo sapiens, UniProt O95076 139-225, L168V), sequence (O95076 139-225 L168V): as the sequence (O95076 139-225) above, with L30V counted along it
# ALX3 [8] = molecular target: ALX3 (Homo sapiens, UniProt O95076 139-225, N203S)
# ALX3 (Homo sapiens, UniProt O95076 139-225, N203S), sequence (O95076 139-225 N203S): as the sequence (O95076 139-225) above, with N65S counted along it
# HOXB6 [9] = molecular target: HOXB6 (Homo sapiens, UniProt P17509 132-218)
# HOXB6 (Homo sapiens, UniProt P17509 132-218), sequence (P17509 132-218): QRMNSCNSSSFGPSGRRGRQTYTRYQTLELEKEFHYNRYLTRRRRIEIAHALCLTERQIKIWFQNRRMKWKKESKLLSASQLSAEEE
# PAX4 [10] = molecular target: T1, PAX4 (Homo sapiens, UniProt O43316 9-242, R200K)
# T1 sequence: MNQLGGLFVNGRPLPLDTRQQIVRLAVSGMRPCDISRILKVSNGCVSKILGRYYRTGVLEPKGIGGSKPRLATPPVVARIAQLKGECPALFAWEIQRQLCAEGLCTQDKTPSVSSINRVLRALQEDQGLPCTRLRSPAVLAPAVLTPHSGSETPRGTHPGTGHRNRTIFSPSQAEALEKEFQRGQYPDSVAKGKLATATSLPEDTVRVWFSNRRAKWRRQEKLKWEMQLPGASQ
# PAX4 [11] = molecular target: T2, PAX4 (Homo sapiens, UniProt O43316 9-242)
# T2 sequence: T1 sequence with K192R
# PAX4 [12] = molecular target: T3, PAX4 (Homo sapiens, UniProt O43316 9-242, R200Q)
# T3 sequence: T1 sequence with K192Q
# PAX4 [13] = molecular target: T4, PAX4 (Homo sapiens, UniProt O43316 9-242, F177V)
# T4 sequence: T1 sequence with F169V, K192R
# PAX4 [14] = molecular target: T5, PAX4 (Homo sapiens, UniProt O43316 9-242, F177Y)
# T5 sequence: T1 sequence with F169Y, K192R
# HESX1 [15] = molecular target: HESX1 (Homo sapiens, UniProt Q9UBX0 95-180, R109Q)
# HESX1 (Homo sapiens, UniProt Q9UBX0 95-180, R109Q), sequence (Q9UBX0 95-180 R109Q): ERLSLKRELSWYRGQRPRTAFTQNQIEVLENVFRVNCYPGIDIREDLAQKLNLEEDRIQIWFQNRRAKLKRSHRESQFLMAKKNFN
# HESX1 [16] = molecular target: HESX1 (Homo sapiens, UniProt Q9UBX0 95-180, F115L)
# HESX1 (Homo sapiens, UniProt Q9UBX0 95-180, F115L), sequence (Q9UBX0 95-180 F115L): as the sequence (Q9UBX0 95-180 R109Q) above, with Q15R, F21L counted along it
# PAX4 [17] = molecular target: T6, PAX4 (Homo sapiens, UniProt O43316 9-242, R227W)
# T6 sequence: T1 sequence with K192R, R219W
# ALX4 [18] = molecular target: ALX4 (Homo sapiens, UniProt Q9H161 200-286)
# ALX4 (Homo sapiens, UniProt Q9H161 200-286), sequence (Q9H161 200-286): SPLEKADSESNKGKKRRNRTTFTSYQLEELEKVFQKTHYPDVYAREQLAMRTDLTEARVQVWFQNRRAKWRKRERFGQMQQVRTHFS
# PRRX1 [19] = molecular target: PRRX1 (Homo sapiens, UniProt P54821 80-166, F113S)
# PRRX1 (Homo sapiens, UniProt P54821 80-166, F113S), sequence (P54821 80-166 F113S): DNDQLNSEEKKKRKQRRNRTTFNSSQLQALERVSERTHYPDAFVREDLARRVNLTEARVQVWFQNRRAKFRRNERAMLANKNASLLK
# ALX4 [20] = molecular target: ALX4 (Homo sapiens, UniProt Q9H161 200-286, Q225E)
# ALX4 (Homo sapiens, UniProt Q9H161 200-286, Q225E), sequence (Q9H161 200-286 Q225E): as the sequence (Q9H161 200-286) above, with Q26E counted along it
# ALX1 [21] = molecular target: ALX1 (Homo sapiens, UniProt Q15699 118-204, L144V)
# ALX1 (Homo sapiens, UniProt Q15699 118-204, L144V), sequence (Q15699 118-204 L144V): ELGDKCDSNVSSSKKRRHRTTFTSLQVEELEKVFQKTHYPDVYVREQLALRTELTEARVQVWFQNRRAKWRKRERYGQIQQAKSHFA
# ALX1 [22] = molecular target: ALX1 (Homo sapiens, UniProt Q15699 118-204, L144R)
# ALX1 (Homo sapiens, UniProt Q15699 118-204, L144R), sequence (Q15699 118-204 L144R): as the sequence (Q15699 118-204 L144V) above, with V27R counted along it
# PROP1 [23] = molecular target: PROP1 (Homo sapiens, UniProt O75360 56-141)
# PROP1 (Homo sapiens, UniProt O75360 56-141), sequence (O75360 56-141): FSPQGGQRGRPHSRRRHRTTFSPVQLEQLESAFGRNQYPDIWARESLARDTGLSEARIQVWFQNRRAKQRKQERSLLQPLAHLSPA
# PROP1 [24] = molecular target: PROP1 (Homo sapiens, UniProt O75360 56-141, R99H)
# PROP1 (Homo sapiens, UniProt O75360 56-141, R99H), sequence (O75360 56-141 R99H): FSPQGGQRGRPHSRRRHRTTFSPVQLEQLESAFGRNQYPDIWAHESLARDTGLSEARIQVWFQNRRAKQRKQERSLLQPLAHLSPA
# PROP1 [25] = molecular target: PROP1 (Homo sapiens, UniProt O75360 56-141, F88S)
# PROP1 (Homo sapiens, UniProt O75360 56-141, F88S), sequence (O75360 56-141 F88S): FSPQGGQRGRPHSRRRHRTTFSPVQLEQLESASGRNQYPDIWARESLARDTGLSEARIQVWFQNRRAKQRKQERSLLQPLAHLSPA
# ALX1 [26] = molecular target: ALX1 (Homo sapiens, UniProt Q15699 118-204)
# ALX1 (Homo sapiens, UniProt Q15699 118-204), sequence (Q15699 118-204): as the sequence (Q15699 118-204 L144V) above, with V27L counted along it
# PRRX1 [27] = molecular target: PRRX1 (Homo sapiens, UniProt P54821 80-166)
# PRRX1 (Homo sapiens, UniProt P54821 80-166), sequence (P54821 80-166): as the sequence (P54821 80-166 F113S) above, with S34F counted along it
# HOXB9 [28] = molecular target: HOXB9 (Homo sapiens, UniProt P17482 171-250)
# HOXB9 (Homo sapiens, UniProt P17482 171-250), sequence (P17482 171-250): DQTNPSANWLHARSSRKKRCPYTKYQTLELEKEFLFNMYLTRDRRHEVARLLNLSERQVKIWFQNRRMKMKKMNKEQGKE
# HOXB9 [29] = molecular target: HOXB9 (Homo sapiens, UniProt P17482 171-250, R186Q)
# HOXB9 (Homo sapiens, UniProt P17482 171-250, R186Q), sequence (P17482 171-250 R186Q): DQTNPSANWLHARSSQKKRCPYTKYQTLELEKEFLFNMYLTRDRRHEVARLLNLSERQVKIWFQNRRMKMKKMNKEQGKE
# MSX2 [30] = molecular target: MSX2 (Homo sapiens, UniProt P35548 130-214, R199I)
# MSX2 (Homo sapiens, UniProt P35548 130-214, R199I), sequence (P35548 130-214 R199I): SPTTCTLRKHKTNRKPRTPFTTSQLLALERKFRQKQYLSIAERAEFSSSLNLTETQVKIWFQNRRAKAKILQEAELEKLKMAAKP
# MSX2 [31] = molecular target: MSX2 (Homo sapiens, UniProt P35548 130-214)
# MSX2 (Homo sapiens, UniProt P35548 130-214), sequence (P35548 130-214): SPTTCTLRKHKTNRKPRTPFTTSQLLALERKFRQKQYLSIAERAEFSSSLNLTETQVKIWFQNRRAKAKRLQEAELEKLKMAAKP
# MSX2 [32] = molecular target: MSX2 (Homo sapiens, UniProt P35548 130-214, F161Y)
# MSX2 (Homo sapiens, UniProt P35548 130-214, F161Y), sequence (P35548 130-214 F161Y): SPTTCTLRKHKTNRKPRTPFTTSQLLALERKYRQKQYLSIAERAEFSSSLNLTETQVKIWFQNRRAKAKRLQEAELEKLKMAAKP
# SHOX (Homo sapiens, UniProt O15266 103-189, R173C), sequence (O15266 103-189 R173C): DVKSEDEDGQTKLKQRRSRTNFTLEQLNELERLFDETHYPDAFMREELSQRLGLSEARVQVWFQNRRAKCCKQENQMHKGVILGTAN
# ALX3 (Homo sapiens, UniProt O95076 139-225, N203Q), sequence (O95076 139-225 N203Q): as the sequence (O95076 139-225) above, with N65Q counted along it
# SHOX (Homo sapiens, UniProt O15266 103-189), sequence (O15266 103-189): as the sequence (O15266 103-189 R173C) above, with C71R counted along it
# HOXB6 (Homo sapiens, UniProt P17509 132-218, K202E), sequence (P17509 132-218 K202E): as the sequence (P17509 132-218) above, with K71E counted along it
sequence,measurement,setting,value
CCAGCTCC,binding signal,SHOX [1],"7.19 upbm affinity estimate (log intensity, higher = more binding, comparable within an allelic series)"
same,binding signal,HOXB6 [2],"8.94 upbm affinity estimate (log intensity, higher = more binding, comparable within an allelic series)"
same,binding signal,ALX3 [3],"7.65 upbm affinity estimate (log intensity, higher = more binding, comparable within an allelic series)"
same,binding signal,SHOX [4],"7.18 upbm affinity estimate (log intensity, higher = more binding, comparable within an allelic series)"
same,binding signal,ALX3 [5],"7.54 upbm affinity estimate (log intensity, higher = more binding, comparable within an allelic series)"
same,binding signal,ALX3 [6],"7.75 upbm affinity estimate (log intensity, higher = more binding, comparable within an allelic series)"
same,binding signal,ALX3 [7],"7.76 upbm affinity estimate (log intensity, higher = more binding, comparable within an allelic series)"
same,binding signal,ALX3 [8],"7.69 upbm affinity estimate (log intensity, higher = more binding, comparable within an allelic series)"
same,binding signal,HOXB6 [9],"8.78 upbm affinity estimate (log intensity, higher = more binding, comparable within an allelic series)"
AATTAGAC,binding signal,SHOX [1],"11.4 upbm affinity estimate (log intensity, higher = more binding, comparable within an allelic series)"
same,binding signal,PAX4 [10],"11.7 upbm affinity estimate (log intensity, higher = more binding, comparable within an allelic series)"
same,binding signal,PAX4 [11],"12.2 upbm affinity estimate (log intensity, higher = more binding, comparable within an allelic series)"
same,binding signal,PAX4 [12],"12 upbm affinity estimate (log intensity, higher = more binding, comparable within an allelic series)"
same,binding signal,SHOX [4],"9.23 upbm affinity estimate (log intensity, higher = more binding, comparable within an allelic series)"
same,binding signal,PAX4 [13],"10.6 upbm affinity estimate (log intensity, higher = more binding, comparable within an allelic series)"
same,binding signal,PAX4 [14],"11 upbm affinity estimate (log intensity, higher = more binding, comparable within an allelic series)"
same,binding signal,HESX1 [15],"8.68 upbm affinity estimate (log intensity, higher = more binding, comparable within an allelic series)"
same,binding signal,HESX1 [16],"7.81 upbm affinity estimate (log intensity, higher = more binding, comparable within an allelic series)"
same,binding signal,PAX4 [17],"11 upbm affinity estimate (log intensity, higher = more binding, comparable within an allelic series)"
CTAATTTA,binding signal,SHOX [1],"11.5 upbm affinity estimate (log intensity, higher = more binding, comparable within an allelic series)"
same,binding signal,ALX4 [18],"13.7 upbm affinity estimate (log intensity, higher = more binding, comparable within an allelic series)"
same,binding signal,PAX4 [10],"11.7 upbm affinity estimate (log intensity, higher = more binding, comparable within an allelic series)"
same,binding signal,PRRX1 [19],"11.1 upbm affinity estimate (log intensity, higher = more binding, comparable within an allelic series)"
same,binding signal,PAX4 [11],"12.3 upbm affinity estimate (log intensity, higher = more binding, comparable within an allelic series)"
same,binding signal,ALX4 [20],"12.6 upbm affinity estimate (log intensity, higher = more binding, comparable within an allelic series)"
same,binding signal,ALX1 [21],"11.4 upbm affinity estimate (log intensity, higher = more binding, comparable within an allelic series)"
same,binding signal,ALX3 [3],"8.44 upbm affinity estimate (log intensity, higher = more binding, comparable within an allelic series)"
same,binding signal,PAX4 [12],"11.9 upbm affinity estimate (log intensity, higher = more binding, comparable within an allelic series)"
same,binding signal,SHOX [4],"9.2 upbm affinity estimate (log intensity, higher = more binding, comparable within an allelic series)"
same,binding signal,ALX1 [22],"11.1 upbm affinity estimate (log intensity, higher = more binding, comparable within an allelic series)"
same,binding signal,PAX4 [13],"10.6 upbm affinity estimate (log intensity, higher = more binding, comparable within an allelic series)"
same,binding signal,ALX3 [5],"12.3 upbm affinity estimate (log intensity, higher = more binding, comparable within an allelic series)"
same,binding signal,PAX4 [14],"11 upbm affinity estimate (log intensity, higher = more binding, comparable within an allelic series)"
same,binding signal,PROP1 [23],"11 upbm affinity estimate (log intensity, higher = more binding, comparable within an allelic series)"
same,binding signal,PROP1 [24],"10.8 upbm affinity estimate (log intensity, higher = more binding, comparable within an allelic series)"
same,binding signal,ALX3 [6],"10.2 upbm affinity estimate (log intensity, higher = more binding, comparable within an allelic series)"
same,binding signal,ALX3 [7],"9.6 upbm affinity estimate (log intensity, higher = more binding, comparable within an allelic series)"
same,binding signal,PROP1 [25],"7.64 upbm affinity estimate (log intensity, higher = more binding, comparable within an allelic series)"
same,binding signal,PAX4 [17],"11 upbm affinity estimate (log intensity, higher = more binding, comparable within an allelic series)"
same,binding signal,ALX1 [26],"12.1 upbm affinity estimate (log intensity, higher = more binding, comparable within an allelic series)"
same,binding signal,ALX3 [8],"8.54 upbm affinity estimate (log intensity, higher = more binding, comparable within an allelic series)"
same,binding signal,PRRX1 [27],"13.3 upbm affinity estimate (log intensity, higher = more binding, comparable within an allelic series)"
AATTAGGA,binding signal,SHOX [1],"11.4 upbm affinity estimate (log intensity, higher = more binding, comparable within an allelic series)"
same,binding signal,HOXB9 [28],"10.3 upbm affinity estimate (log intensity, higher = more binding, comparable within an allelic series)"
same,binding signal,SHOX [4],"9.06 upbm affinity estimate (log intensity, higher = more binding, comparable within an allelic series)"
same,binding signal,HOXB9 [29],"10.2 upbm affinity estimate (log intensity, higher = more binding, comparable within an allelic series)"
CAAATTAG,binding signal,SHOX [1],"11.8 upbm affinity estimate (log intensity, higher = more binding, comparable within an allelic series)"
same,binding signal,ALX4 [18],"13.6 upbm affinity estimate (log intensity, higher = more binding, comparable within an allelic series)"
same,binding signal,PAX4 [10],"11.8 upbm affinity estimate (log intensity, higher = more binding, comparable within an allelic series)"
same,binding signal,PAX4 [11],"12.4 upbm affinity estimate (log intensity, higher = more binding, comparable within an allelic series)"
same,binding signal,ALX4 [20],"12.4 upbm affinity estimate (log intensity, higher = more binding, comparable within an allelic series)"
same,binding signal,MSX2 [30],"12.1 upbm affinity estimate (log intensity, higher = more binding, comparable within an allelic series)"
same,binding signal,ALX1 [21],"11.3 upbm affinity estimate (log intensity, higher = more binding, comparable within an allelic series)"
same,binding signal,ALX3 [3],"8.31 upbm affinity estimate (log intensity, higher = more binding, comparable within an allelic series)"
same,binding signal,PAX4 [12],"12.3 upbm affinity estimate (log intensity, higher = more binding, comparable within an allelic series)"
same,binding signal,SHOX [4],"9.26 upbm affinity estimate (log intensity, higher = more binding, comparable within an allelic series)"
same,binding signal,ALX1 [22],"10.9 upbm affinity estimate (log intensity, higher = more binding, comparable within an allelic series)"
same,binding signal,PAX4 [13],"10.4 upbm affinity estimate (log intensity, higher = more binding, comparable within an allelic series)"
same,binding signal,MSX2 [31],"13.3 upbm affinity estimate (log intensity, higher = more binding, comparable within an allelic series)"
same,binding signal,ALX3 [5],"12.2 upbm affinity estimate (log intensity, higher = more binding, comparable within an allelic series)"
same,binding signal,PAX4 [14],"11 upbm affinity estimate (log intensity, higher = more binding, comparable within an allelic series)"
same,binding signal,PROP1 [23],"11.1 upbm affinity estimate (log intensity, higher = more binding, comparable within an allelic series)"
same,binding signal,PROP1 [24],"10.7 upbm affinity estimate (log intensity, higher = more binding, comparable within an allelic series)"
same,binding signal,ALX3 [6],"10.1 upbm affinity estimate (log intensity, higher = more binding, comparable within an allelic series)"
same,binding signal,ALX3 [7],"9.51 upbm affinity estimate (log intensity, higher = more binding, comparable within an allelic series)"
same,binding signal,PROP1 [25],"7.47 upbm affinity estimate (log intensity, higher = more binding, comparable within an allelic series)"
same,binding signal,MSX2 [32],"12.9 upbm affinity estimate (log intensity, higher = more binding, comparable within an allelic series)"
same,binding signal,PAX4 [17],"11 upbm affinity estimate (log intensity, higher = more binding, comparable within an allelic series)"
same,binding signal,ALX1 [26],"12.1 upbm affinity estimate (log intensity, higher = more binding, comparable within an allelic series)"
same,binding signal,ALX3 [8],"8.39 upbm affinity estimate (log intensity, higher = more binding, comparable within an allelic series)"

# Source: paper PMC11006913
